# Laboratory results taken from PubChem BioAssay AID1508645 (National Center for Advancing Translational Sciences (NCATS), 2021).
# Records with an inconclusive call do not appear. Activity calls are given as the source filed them. Calls follow the shape of the dose curve; as a rule, active = well fitted cell-killing curve with a large enough effect; inconclusive = small, poorly fitted or top-dose-only effect, or effect the other way; inactive = no such curve, though single readings can be large or run the other way.
# Experiment: Cell viability assay in S16 Pmp22-HiBiT cells
# Conditions: S16 Schwann Pmp22-HiBiT viability, CellTiter-Glo, 24 h; series mostly up to 27.9 µM; activity change, negative = cytotoxicity: at the top concentration
# Text: Assay Provider: Jim Inglese Ph.D. National Center for Advancing Translational Science, National Institutes of Health, Rockville, MD CMT is a heterogeneous group of neurological disorders that affect approximately 1 in 2,500 people. In particular, the most common form of CMT, CMT1A is genetically linked to the duplication of the PMP22 gene which leads to Schwann cell overexpression, thus manifesting itself as a typical case of dose-sensitive diseases. To identify small molecule compounds that can mediate the expression of PMP22 we developed a phenotypic assay screening strategy by utilizing genome editing techniques to construct Schwann cell lines containing novel reporter technology to monitor the transcriptional or translational regulation of PMP22. For high sensitivity we use a bioluminescent reporter system embedded in the 3' UTR of the PMP22 gene (S16(c9) Pmp22-F2sN) to identify compounds that inhibit gene expression. […] We can further discriminate the effect of all transcriptionally active molecules on PMP22 translation or stability with an assay that incorporates a short NLuc peptide (HiBiT) at the C-terminus of expressed PMP22 (S16(f8) PMP22-HiBiT) allowing alpha complementation and luminescence detection of membrane-associated PMP22 protein. These assays were screened against the NCATS Sytravon Library Collection. Miniaturization of these assays to 1536-well plate format for quantitative high throughput screening (qHTS) yielded rich data sets immediately from the qHTS assay (S16(c9) Pmp22-F2sN), when compared with data from a cell viability assay (Cell TiterGlo) to identify compounds that decreased the output signals through cellular toxicity to streamline the selection process of actives for subsequent characterization using the HiBiT assay (S16(f8) PMP22-HiBiT).
# Cell viability assay in S16 Pmp22-HiBiT cells PROTOCOL TABLE (format as described by Inglese J, Shamu CE and Guy RK. 2007) SEQUENCE No. (e.g., 1, 2, 3, etc.); PARAMETER (e.g., Cells, Incubation, Reagent, etc.); VALUE and DESCRIPTION. 1. Cells. Add 500-1,000 cells in 4 uL in growth media (DMEM High Glucose, No Phenol Red media + 10% heat-inactivated FBS + 1% Pen/Strep supplemented media) per well into Greiner 1536-well white/solid bottom high base, TC-treated plates. 2. Compounds. Library compounds and controls added at 23nL per well, transferred by Pin Tool. 3. Incubation. Incubate plates at 37C, 5% CO2, 95% RH for 24 h. 4. Reagent. Add 3uL CellTiter-Glo per well of Greiner 1536-well plates. 5. Incubation. Incubate plates at room temperature for 15 min., protect from light. 6. Detector. Luminescence measured using CCD-based camera (Viewlux). NOTES (numbers refer to Sequence numbers above; values are from representative experiments) 6. Luminescence Read: Clear filter; Exposure = 1 sec, Gain = High, Speed = Slow, Binning = 2X REFERENCES: 1. Inglese J, Shamu CE and Guy RK, Reporting data from high throughput screening of small molecule libraries, Nature Chemical Biology, 2007, 3(8): 438-441. doi.org/10.1038/nchembio0807-438 2. Yasgar A, Shinn P, Jadhav A, Auld DS, Michael S, Zheng W, Austin CP, Inglese J and Simeonov A, Compound Management for Quantitative High-Throughput Screening. J. Assoc. Lab. Auto., 2008, 13: 79-89. doi: 10.1016/j.jala.2007.12.004
row,SMILES,"activity change, negative = cytotoxicity"
1,Cc1cccc(Nc2c3c(nc4nncn24)CCC3)c1C,-1.52% (inactive)
2,CCCn1c(=N)c(C(=O)NC(C)c2ccccc2)cc2c(=O)n3ccccc3nc21 (centres undefined),-8.47% (inactive)
3,CCC(=O)C1=C(c2cccc([N+](=O)[O-])c2)N(C(=O)CC)n2c(nnc2-c2ccccc2)S1,2.29% (inactive)
4,COc1ccc(Br)cc1CC1C(=O)Nc2ccccc21 (centres undefined),-24.8% (inactive)
